The record followed here is PubChem BioAssay.

For assay [1], the system named is Aerobactin synthetase IucA (Klebsiella pneumoniae). As to the kind of experiment: IucA aerobactin synthetase inhibitors, biochemical, Tocris library, absorbance (AID 1345561; call rule not given here;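 also: 100% = enzyme without compound and 0% = no enzyme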). The settings on record: purified IucA enzyme assay, absorbance (OD) read-out; stronger effect = lower value;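 tested at 8 µM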.
A short description of assay [2]: sensitizers of A549 cells to miR-34 induction, primary screen, imaging, A549 dox-inducible miR-34, nuclei and caspase counts (AID 1347080). The note with it: A549 miR-34 inducible, Hoechst nuclei count, 48 h.
The nature of assay [3]: viability rescue of complex I mutant cybrids, primary screen, cell-based, galactose medium, ATP luminescence (AID 1645843;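 active = z-score of at least 1.8 in each of two replicates, scored against plate mean and spread of sample wells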;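 also: positive z means more ATP and so rescue of galactose-driven cybrid death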). The note with it: complex I mutant cybrid cells, 72 h, stronger effect = higher value.
The mark [4] stands for this setting: stronger effect = lower value, cell number ratio, induced over uninduced.
The mark [5] stands for this setting: measured here: relative caspase fold change +Dox/-Dox.
Setting [6] is: measured here: total cells with miR-34 induction, stronger effect = lower value.
Where [7] appears, read: measured here: total cells without miR-34 induction.

The structures appear in SMILES notation. Where “and” joins values, the source holds several entries; their conditions need not be identical. Equal entries are not always repeated. Calls of active or inactive are those of the source.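 The calls were made as follows, unless noted: active = compounds whose cell count with miR-34 switched on is under 0.7 times the count with it off; inactive = the rest.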

For the compound `CCCCOC(=O)c1cc2c(cn1)[nH]c1ccccc12`, the remaining activity (as a rule, the signal under treatment as a percentage of the control signal) in assay [1] is 96.6% (inactive). Further, the results for the fold change in assay [2] (setting [4]) and in assay [2] (setting [5]) were 0.861 (inactive) and 0.7, respectively. For the same compound, the cell count in assay [2] (setting [6]) worked out at 7200; in assay [2] (setting [7]) it was 8360. For the same compound, the z-score in assay [3] was 1.05 (inactive).

In the case of `c1ccc(C2NNCC2c2ccnc3ccccc23)nc1` (centres undefined), in assay [1], the remaining activity is 101% (inactive). In addition, the fold change in assay [2] (setting [4]) was 0.908 (inactive); in assay [2] (setting [5]), 1.57. For the same compound, the cell count was 8690 in assay [2] (setting [6]) and 9570 in assay [2] (setting [7]). Besides, in assay [3], the z-score was -0.15 (inactive).

`CNc1cc(OC)c(C(=O)N[C@@H]2CCN(Cc3ccccc3)[C@@H]2C)cc1Cl` (racemic): in assay [1], the remaining activity is 104% (inactive). The fold change in assay [2] (setting [4]) is 0.926 (inactive); in assay [2] (setting [5]) it was 1.02. Further, the cell count in assay [2] (setting [6]) is 8160; in assay [2] (setting [7]) it was 8810. Besides, the z-score in assay [3] is -0.56 (inactive).

Take `Cc1nc2c(O)cccc2c(=O)[nH]1`: the remaining activity in assay [1] is 117% (inactive). Further, the fold change was 0.957 (inactive) in assay [2] (setting [4]) and 0.648 in assay [2] (setting [5]). For the same compound, the results for the cell count in assay [2] (setting [6]) and in assay [2] (setting [7]) were 9130 and 9530, respectively. The z-score in assay [3] was -0.215 (inactive).

As for `CN(Cc1ccccc1)C(=O)[C@H](Cc1ccc2ccccc2c1)NC(=O)[C@@H]1CCCN1C(=O)Nc1ccccc1[N+](=O)[O-]`, the remaining activity in assay [1] is 123% (inactive). For the same compound, the fold change is 0.972 (inactive) in assay [2] (setting [4]) and 1.17 in assay [2] (setting [5]). Moreover, the values for the cell count in assay [2] (setting [6]) and in assay [2] (setting [7]) were 5700 and 5860, respectively. For the same compound, the z-score in assay [3] was 1.83 (active).

As for `C/C(O)=C1/C(=O)[C@@H]2[C@H]3c4c[nH]c5cccc(c45)C[C@H]3C(C)(C)N2C1=O`, the remaining activity in assay [1] was 119% (inactive). Further, the fold change is 0.988 (inactive) in assay [2] (setting [4]) and 1.54 in assay [2] (setting [5]). The cell count in assay [2] (setting [6]) was 6050; in assay [2] (setting [7]) it was 6130. In addition, the z-score in assay [3] is -0.525 (inactive).

In the case of `O=C(O)c1cc(Oc2ccc([N+](=O)[O-])cc2)cc(Oc2ccc([N+](=O)[O-])cc2)c1`, in assay [1], the remaining activity was 113% (inactive). In addition, the fold change in assay [2] (setting [4]) was 0.979 (inactive); in assay [2] (setting [5]), 0.988. Further, the cell count in assay [2] (setting [6]) was 8410; in assay [2] (setting [7]) it was 8600. Moreover, the z-score in assay [3] was 1.39 (inactive).

In the case of `NC(=O)N/N=C/c1ccc(Oc2ccc(F)cc2)cc1`, in assay [1], the remaining activity was 94.3% (inactive). For the same compound, the fold change in assay [2] (setting [4]) is 0.798 (inactive); in assay [2] (setting [5]), 2.22. Moreover, the cell count was 7090 in assay [2] (setting [6]) and 8890 in assay [2] (setting [7]). Further, the z-score in assay [3] is 0.135 (inactive).

For `CCOC(=O)c1c(C)[nH]c2ccc3c(c12)CN1CCc2cc(OC)ccc2C1O3` (centres undefined), in assay [1], the remaining activity is 112% (inactive). Also, the fold change in assay [2] (setting [4]) is 0.942 (inactive); in assay [2] (setting [5]), 0.667. For the same compound, the cell count in assay [2] (setting [6]) was found to be 3940; in assay [2] (setting [7]), 4180. For the same compound, in assay [3], the z-score is -0.785 (inactive).

As to `COC(=O)Nc1ccc2[nH]cc(CCNC(C)=O)c2c1`, in assay [1], the remaining activity was 121% (inactive). Besides, the fold change in assay [2] (setting [4]) is 0.99 (inactive); in assay [2] (setting [5]), 0.823. The cell count in assay [2] (setting [6]) came out at 8200; in assay [2] (setting [7]), 8280. Further, the z-score in assay [3] is -0.205 (inactive).

In the case of `Cn1cccc1/C=C1\C(=O)NC(=O)c2ccccc21`, the remaining activity in assay [1] is 129% (inactive). For the same compound, the fold change in assay [2] (setting [4]) is 0.918 (inactive); in assay [2] (setting [5]) it was 1.16. For the same compound, the cell count in assay [2] (setting [6]) came to 8530; in assay [2] (setting [7]), 9300. Also, the z-score in assay [3] is -0.415 (inactive).

As to `COc1ccc2cccc(N3CCN(CCNC(=O)c4ccc(F)cc4)CC3)c2c1`, the remaining activity in assay [1] was 104% (inactive). For the same compound, the fold change in assay [2] (setting [4]) is 0.924 (inactive); in assay [2] (setting [5]) it was 0.854. Moreover, the figures for the cell count in assay [2] (setting [6]) and in assay [2] (setting [7]) were 7720 and 8360, respectively. Besides, in assay [3], the z-score was -0.77 (inactive).

As for `COc1cc(C[C@H]2C(=O)OC[C@@H]2Cc2ccc(OC)c(OC)c2)ccc1O`, the remaining activity in assay [1] was 104% (inactive). Also, the fold change is 0.937 (inactive) in assay [2] (setting [4]) and 0.733 in assay [2] (setting [5]). Further, the cell count turned out to be 4240 in assay [2] (setting [6]) and 4530 in assay [2] (setting [7]). Moreover, the z-score in assay [3] was -0.76 (inactive).

In the case of `COc1ccccc1N1CCN(CCN2C(=O)c3ccccc3C(C)(C)C2=O)CC1`, the remaining activity in assay [1] is 124% (inactive). Moreover, the fold change in assay [2] (setting [4]) is 1.04 (inactive); in assay [2] (setting [5]), 1.01. The values for the cell count in assay [2] (setting [6]) and in assay [2] (setting [7]) were 7580 and 7320, respectively. The z-score in assay [3] was -0.455 (inactive).

`CCOC(=O)NC[C@H](Cc1ccc(OCCc2nc(-c3ccccc3)oc2C)cc1)N/C(C)=C\C(=O)c1ccc(C(F)(F)F)cc1`: the remaining activity in assay [1] is 105% (inactive). In addition, the fold change in assay [2] (setting [4]) is 1.05 (inactive); in assay [2] (setting [5]), 1.05. The cell count came out at 5130 in assay [2] (setting [6]) and 4910 in assay [2] (setting [7]). The z-score in assay [3] is -0.305 (inactive).

Take `O=c1oc(-c2ccc(C(F)(F)F)cc2)nn1Cc1cc(Cl)ccc1O`: the remaining activity in assay [1] was 93.9% (inactive). Moreover, the fold change was 1.02 (inactive) in assay [2] (setting [4]) and 1.81 in assay [2] (setting [5]). Also, the cell count was 6380 in assay [2] (setting [6]) and 6280 in assay [2] (setting [7]). Also, the z-score in assay [3] is -0.655 (inactive).

For `COc1ccc(-c2nc(C(=O)N3CCN(C)CC3)sc2-c2ccc(OC)cc2)cc1`, in assay [1], the remaining activity is 116% (inactive). The fold change was 0.946 (inactive) and 0.989 (inactive) in assay [2] (setting [4]); 2.48 and 0.892 in assay [2] (setting [5]). Also, the cell count was 5370 and 9040 in assay [2] (setting [6]); 5680 and 9140 in assay [2] (setting [7]). Besides, the z-score in assay [3] is -0.66 (inactive).

Regarding `CCCCCCCC/C=C\CCCCCCCC(=O)N[C@@H](CO)Cc1ccc(O)cc1`, the remaining activity in assay [1] is 129% (inactive). Further, the fold change in assay [2] (setting [4]) was 0.903 (inactive) and 0.933 (inactive); in assay [2] (setting [5]), 1.11 and 0.626. The cell count was 5590 and 5540 in assay [2] (setting [6]); 6200 and 5940 in assay [2] (setting [7]). Further, the z-score in assay [3] is -0.83 (inactive).

For `O=C(O)/C=C1\CCCc2ccccc2C1O` (centres undefined), in assay [1], the remaining activity was 103% (inactive). For the same compound, the figures for the fold change in assay [2] (setting [4]) and in assay [2] (setting [5]) were 0.917 (inactive) and 0.874, respectively. Moreover, the cell count was 8860 in assay [2] (setting [6]) and 9660 in assay [2] (setting [7]). Further, the z-score in assay [3] was -0.145 (inactive).
